# Assay results: PMC7862700, “An all-to-all approach to the identification of sequence-specific readers for epigenetic DNA modifications on cytosine”
# Legend:
# Assay in all cases: DAPPL (digital affinity profiling via proximity ligation, sequencing); 10 mM Tris-HCl pH 7.5, 50 mM NaCl, 1 mM DTT, 4% glycerol, room temperature, 30 min; GST-TFs on glutathione beads, 16-mer random dsDNA library, 0.1% formaldehyde crosslink after washing; high values mean tight binding
# Settings in all cases: protein: recombinant; tags: N-terminal GST; dsDNA, one strand shown
# FLI1 = target: T1, FLI1 (Homo sapiens, UniProt Q01543 1-452)
# T1 sequence: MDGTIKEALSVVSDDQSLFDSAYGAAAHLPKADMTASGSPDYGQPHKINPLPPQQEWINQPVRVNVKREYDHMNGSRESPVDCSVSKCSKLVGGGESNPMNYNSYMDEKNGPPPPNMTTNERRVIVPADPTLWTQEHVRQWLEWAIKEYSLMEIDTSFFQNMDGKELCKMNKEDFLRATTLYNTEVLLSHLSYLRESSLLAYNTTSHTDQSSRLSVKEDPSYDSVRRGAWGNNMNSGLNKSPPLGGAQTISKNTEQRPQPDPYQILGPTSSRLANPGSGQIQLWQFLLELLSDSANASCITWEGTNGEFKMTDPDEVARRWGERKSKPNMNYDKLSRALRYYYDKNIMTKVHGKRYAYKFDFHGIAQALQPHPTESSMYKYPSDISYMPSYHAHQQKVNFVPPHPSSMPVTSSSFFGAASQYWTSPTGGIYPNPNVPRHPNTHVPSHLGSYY
# Method in brief: (§1)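 Sequencing on an Illumina NextSeq500 followed washing, crosslinking with 0.1% formaldehyde, proximity ligation (BsaI/T4 ligase, 1 h, 37 °C) and PCR amplification of pools that had been incubated for 30 min at room temperature with 200 nmole of a random double-stranded 16-mer DNA library in Tris/NaCl/DTT/glycerol buffer. Each pool held DNA-barcoded human transcription factors, expressed in yeast as GST fusions and captured on glutathione beads, plus a tag-only sample. Binding signal is a hexamer's read frequency for a factor divided by its frequency in the tag-only sample.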
# ELK1 = target: T2, ELK1 (Homo sapiens, UniProt P19419 1-428)
# T2 sequence: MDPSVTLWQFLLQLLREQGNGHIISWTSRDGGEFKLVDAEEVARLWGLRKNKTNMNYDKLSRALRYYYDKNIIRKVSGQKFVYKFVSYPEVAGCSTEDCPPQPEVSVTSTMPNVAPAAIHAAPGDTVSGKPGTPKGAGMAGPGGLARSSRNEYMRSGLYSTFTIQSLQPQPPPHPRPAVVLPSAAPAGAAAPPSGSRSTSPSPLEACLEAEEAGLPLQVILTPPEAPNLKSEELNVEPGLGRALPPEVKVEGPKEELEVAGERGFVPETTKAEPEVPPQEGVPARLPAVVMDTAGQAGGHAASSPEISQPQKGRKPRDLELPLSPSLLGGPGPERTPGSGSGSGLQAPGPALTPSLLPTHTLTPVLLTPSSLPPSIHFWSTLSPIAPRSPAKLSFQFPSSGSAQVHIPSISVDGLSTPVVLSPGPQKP
# Method in brief: as §1
# GABPA = target: T3, GABPA (Homo sapiens, UniProt Q06546 1-454)
# T3 sequence: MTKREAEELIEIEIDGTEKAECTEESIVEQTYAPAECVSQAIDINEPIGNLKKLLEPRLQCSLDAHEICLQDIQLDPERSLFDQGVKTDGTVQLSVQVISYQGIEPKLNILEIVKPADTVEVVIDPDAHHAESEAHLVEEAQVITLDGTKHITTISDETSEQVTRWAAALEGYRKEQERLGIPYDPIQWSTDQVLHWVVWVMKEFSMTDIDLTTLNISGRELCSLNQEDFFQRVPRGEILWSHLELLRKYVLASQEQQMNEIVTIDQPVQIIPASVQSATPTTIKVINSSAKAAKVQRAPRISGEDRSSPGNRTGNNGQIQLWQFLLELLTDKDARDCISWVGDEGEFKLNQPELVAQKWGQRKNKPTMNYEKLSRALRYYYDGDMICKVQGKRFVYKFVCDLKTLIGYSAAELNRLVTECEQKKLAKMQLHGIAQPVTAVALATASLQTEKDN
# Method in brief: as §1
# ERG = target: T4, ERG (Homo sapiens, UniProt P11308 1-479)
# T4 sequence: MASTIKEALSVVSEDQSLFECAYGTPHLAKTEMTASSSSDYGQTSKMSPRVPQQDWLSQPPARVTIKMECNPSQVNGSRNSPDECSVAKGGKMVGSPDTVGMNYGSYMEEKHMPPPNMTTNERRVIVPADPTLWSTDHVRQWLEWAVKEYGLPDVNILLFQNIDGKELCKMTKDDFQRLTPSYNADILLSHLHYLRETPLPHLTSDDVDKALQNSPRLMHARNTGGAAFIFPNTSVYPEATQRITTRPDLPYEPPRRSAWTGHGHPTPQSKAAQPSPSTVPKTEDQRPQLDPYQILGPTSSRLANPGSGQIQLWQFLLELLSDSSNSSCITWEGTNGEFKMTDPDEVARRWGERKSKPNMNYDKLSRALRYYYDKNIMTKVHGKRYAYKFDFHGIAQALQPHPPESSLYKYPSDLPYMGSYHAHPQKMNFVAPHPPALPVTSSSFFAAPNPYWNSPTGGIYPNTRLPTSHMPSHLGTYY
# Method in brief: as §1
# ELF1 = ELF1 (Homo sapiens, UniProt P32519 1-619)
# Method in brief: as §1
# EHF = target: T5, EHF (Homo sapiens, UniProt Q9NZC4 1-300)
# T5 sequence: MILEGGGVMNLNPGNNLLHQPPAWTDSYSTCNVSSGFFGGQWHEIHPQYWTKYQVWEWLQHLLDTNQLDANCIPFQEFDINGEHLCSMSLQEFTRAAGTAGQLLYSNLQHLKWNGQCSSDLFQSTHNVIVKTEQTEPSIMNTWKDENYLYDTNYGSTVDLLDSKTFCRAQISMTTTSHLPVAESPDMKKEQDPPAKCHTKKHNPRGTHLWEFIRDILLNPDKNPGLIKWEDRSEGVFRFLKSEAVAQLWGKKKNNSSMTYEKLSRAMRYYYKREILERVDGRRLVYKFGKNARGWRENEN
# Method in brief: as §1
# SPI1 = SPI1 (Homo sapiens, UniProt P17947 1-270)
# Method in brief: as §1
# SPIB = SPIB (Homo sapiens, UniProt Q01892 1-262)
# Method in brief: as §1
# ELK3 = target: T6, ELK3 (Homo sapiens, UniProt P41970 1-407)
# T6 sequence: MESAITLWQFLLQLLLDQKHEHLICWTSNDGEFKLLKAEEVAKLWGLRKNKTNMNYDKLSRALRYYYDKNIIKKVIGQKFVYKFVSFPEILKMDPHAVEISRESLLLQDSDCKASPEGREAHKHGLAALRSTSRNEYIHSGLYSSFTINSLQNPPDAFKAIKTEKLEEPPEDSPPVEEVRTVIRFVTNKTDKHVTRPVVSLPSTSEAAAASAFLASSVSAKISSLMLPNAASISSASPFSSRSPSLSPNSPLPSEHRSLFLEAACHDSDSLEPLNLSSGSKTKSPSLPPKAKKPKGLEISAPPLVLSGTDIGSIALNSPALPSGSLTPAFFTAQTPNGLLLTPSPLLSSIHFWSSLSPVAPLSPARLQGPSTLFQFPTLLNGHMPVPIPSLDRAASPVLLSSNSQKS
# Method in brief: as §1
# FEV = target: T7, FEV (Homo sapiens, UniProt Q99581 1-238)
# T7 sequence: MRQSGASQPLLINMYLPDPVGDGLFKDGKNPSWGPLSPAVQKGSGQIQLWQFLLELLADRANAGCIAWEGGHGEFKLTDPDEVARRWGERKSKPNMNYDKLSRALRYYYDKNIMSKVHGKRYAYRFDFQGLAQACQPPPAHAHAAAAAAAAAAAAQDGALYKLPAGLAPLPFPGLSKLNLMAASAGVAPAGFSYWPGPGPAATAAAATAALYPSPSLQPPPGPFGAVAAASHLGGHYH
# Method in brief: as §1
# SPIC = target: T8, SPIC (Homo sapiens, UniProt Q8N5J4 1-248)
# T8 sequence: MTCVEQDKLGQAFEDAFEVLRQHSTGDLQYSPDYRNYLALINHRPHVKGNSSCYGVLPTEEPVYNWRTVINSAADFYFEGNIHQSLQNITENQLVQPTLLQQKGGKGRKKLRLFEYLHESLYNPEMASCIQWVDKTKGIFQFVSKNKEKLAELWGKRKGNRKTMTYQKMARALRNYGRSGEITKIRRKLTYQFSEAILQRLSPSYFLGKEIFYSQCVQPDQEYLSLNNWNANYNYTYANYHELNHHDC
# Method in brief: as §1
# ELF4 = ELF4 (Homo sapiens, UniProt Q99607 1-663)
# Method in brief: as §1
# Sequence of ELF4 (Q99607 whole entry): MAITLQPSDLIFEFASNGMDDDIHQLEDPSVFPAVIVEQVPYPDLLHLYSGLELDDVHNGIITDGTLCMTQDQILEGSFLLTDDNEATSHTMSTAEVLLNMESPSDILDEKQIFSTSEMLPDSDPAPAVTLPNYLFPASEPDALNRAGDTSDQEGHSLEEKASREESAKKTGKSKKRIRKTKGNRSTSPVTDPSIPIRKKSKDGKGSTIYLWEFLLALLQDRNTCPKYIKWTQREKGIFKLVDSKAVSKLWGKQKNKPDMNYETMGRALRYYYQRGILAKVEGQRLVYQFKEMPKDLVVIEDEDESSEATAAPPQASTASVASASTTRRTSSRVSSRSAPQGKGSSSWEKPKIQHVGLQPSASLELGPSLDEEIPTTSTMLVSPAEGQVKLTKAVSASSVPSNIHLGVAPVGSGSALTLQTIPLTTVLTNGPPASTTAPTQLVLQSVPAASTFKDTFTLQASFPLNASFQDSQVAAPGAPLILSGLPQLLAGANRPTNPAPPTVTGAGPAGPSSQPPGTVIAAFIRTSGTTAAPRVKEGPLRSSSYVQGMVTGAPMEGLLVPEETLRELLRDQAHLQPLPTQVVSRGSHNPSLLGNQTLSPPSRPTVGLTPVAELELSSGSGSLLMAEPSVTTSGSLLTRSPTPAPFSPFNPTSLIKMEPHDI
# Sequence of ELF1 (P32519 whole entry): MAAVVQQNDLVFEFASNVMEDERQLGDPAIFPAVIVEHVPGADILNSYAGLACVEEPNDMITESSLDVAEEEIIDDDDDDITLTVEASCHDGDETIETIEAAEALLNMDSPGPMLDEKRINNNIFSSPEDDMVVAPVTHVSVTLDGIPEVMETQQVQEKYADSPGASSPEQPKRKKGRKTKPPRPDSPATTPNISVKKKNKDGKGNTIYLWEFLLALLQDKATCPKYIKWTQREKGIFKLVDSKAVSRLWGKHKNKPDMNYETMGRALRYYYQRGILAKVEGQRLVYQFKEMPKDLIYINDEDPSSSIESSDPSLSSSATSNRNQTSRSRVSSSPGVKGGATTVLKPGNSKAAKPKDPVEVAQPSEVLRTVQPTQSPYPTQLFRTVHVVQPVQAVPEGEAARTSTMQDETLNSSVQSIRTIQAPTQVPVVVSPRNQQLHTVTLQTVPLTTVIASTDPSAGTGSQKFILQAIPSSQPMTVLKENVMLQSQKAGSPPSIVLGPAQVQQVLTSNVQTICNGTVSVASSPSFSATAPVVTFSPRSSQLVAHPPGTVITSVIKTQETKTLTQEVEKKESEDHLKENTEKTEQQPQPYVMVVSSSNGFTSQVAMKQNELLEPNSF
# Sequence of SPIB (Q01892 whole entry): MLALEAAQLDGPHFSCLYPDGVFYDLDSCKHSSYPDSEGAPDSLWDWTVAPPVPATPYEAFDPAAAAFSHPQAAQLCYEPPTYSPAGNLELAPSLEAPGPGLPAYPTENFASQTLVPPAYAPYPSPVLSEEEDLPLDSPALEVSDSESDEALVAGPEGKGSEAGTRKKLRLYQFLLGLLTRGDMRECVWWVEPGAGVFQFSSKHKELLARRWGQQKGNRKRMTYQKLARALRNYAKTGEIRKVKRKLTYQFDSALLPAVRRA
sequence,measurement,setting,value
ACCCCT,binding signal,FLI1,"1.11 fold enrichment (6-mer frequency, TF over GST control)"
same,binding signal,ELK1,"1.07 fold enrichment (6-mer frequency, TF over GST control)"
same,binding signal,GABPA,"1.04 fold enrichment (6-mer frequency, TF over GST control)"
same,binding signal,ERG,"1.01 fold enrichment (6-mer frequency, TF over GST control)"
same,binding signal,ELF1,"1.16 fold enrichment (6-mer frequency, TF over GST control)"
same,binding signal,EHF,"1.09 fold enrichment (6-mer frequency, TF over GST control)"
same,binding signal,SPI1,"1.1 fold enrichment (6-mer frequency, TF over GST control)"
same,binding signal,SPIB,"1.08 fold enrichment (6-mer frequency, TF over GST control)"
same,binding signal,ELK3,"1.08 fold enrichment (6-mer frequency, TF over GST control)"
same,binding signal,FEV,"1.08 fold enrichment (6-mer frequency, TF over GST control)"
same,binding signal,SPIC,"1.05 fold enrichment (6-mer frequency, TF over GST control)"
same,binding signal,ELF4,"1.09 fold enrichment (6-mer frequency, TF over GST control)"
